Among the test systems are DU-145 prostate; K-562 leukemia; MALME-3M melanoma; MDA-MB-231 breast; RXF 393 renal; SF-268 CNS; SF-295 CNS; SF-539 CNS; UACC-257 melanoma; M14 melanoma; HCT-15 colon; HT29 colon; SNB-75 CNS; SNB-19 CNS; U251 CNS; PC-3 prostate; SK-MEL-5 melanoma; UACC-62 melanoma; LOX IMVI melanoma; SK-MEL-28 melanoma.
Holding throughout (test): NCI-60 one-dose screen, 48 h (100 = growth as untreated, 0 = no growth, -100 = all killed)
Conditions in all cases: 10 µM unless noted

This is part of a sample that, as a whole, favours compounds with a hit. Of some 83,000 tested, about 20% had one in any assay.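 Negative percent growth values reflect cell death: -40 means 40% of the cells present at the start died, and -100 means all died.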 A number with no mark means an inactive call. Calls of active or inactive are those of the source. The calls were made as follows: active = growth percent below 10; inactive = the rest.

Consider `O=C(NOC[C@H](O)CO)c1ccc(F)c(F)c1Nc1ccc(I)cc1F`, for which the growth with DU-145 prostate was 58.7%; with K-562 leukemia, 29.2%; with MALME-3M melanoma, -11.7% (active); in the experiment on MDA-MB-231 breast, 20.9%; with RXF 393 renal it was 2.18% (active); in the experiment on SF-268 CNS it was 60.1%. Also, the growth was 75% in the experiment on SF-295 CNS; 64.2% with SF-539 CNS; -26.8% (active) in the experiment on UACC-257 melanoma; 3.66% (active) in the experiment with M14 melanoma; 53% with HCT-15 colon; 7.15% (active) with HT29 colon. Moreover, the growth was 59.9% in the experiment on SNB-75 CNS; 49.1% in the experiment with SNB-19 CNS; 38.6% with U251 CNS; 92.8% in the experiment with PC-3 prostate; 42.5% in the experiment on SK-MEL-5 melanoma; -10.7% (active) in the experiment with UACC-62 melanoma. Also, the growth was 23.1% with LOX IMVI melanoma and -2.06% (active) in the experiment with SK-MEL-28 melanoma.
As for `Cc1cc(Nc2ncnc3ccc(NC4=NC(C)(C)CO4)cc23)ccc1Oc1ccn2ncnc2c1`, the growth in the experiment on DU-145 prostate was 35.2%; with K-562 leukemia it was 10%; in the experiment on MALME-3M melanoma, -8.78% (active); in the experiment on MDA-MB-231 breast, -4.62% (active); in the experiment on RXF 393 renal, 0.527% (active); with SF-268 CNS it was 41.8%. Also, the growth in the experiment with SF-295 CNS is 52.7%; in the experiment on SF-539 CNS, 30.4%; in the experiment on UACC-257 melanoma it was 4.04% (active); in the experiment with M14 melanoma, 8.95% (active); in the experiment on HCT-15 colon, 47.9%; with HT29 colon it was 5.46% (active). Moreover, the growth is 39% with SNB-75 CNS; 44.3% with SNB-19 CNS; 36.2% in the experiment with U251 CNS; 41.3% in the experiment on PC-3 prostate; 19.2% in the experiment with SK-MEL-5 melanoma; 14.3% in the experiment on UACC-62 melanoma. For the same molecule, the growth in the experiment on LOX IMVI melanoma is 11.2%; in the experiment with SK-MEL-28 melanoma, 12.9%.
Regarding `NC1(C(=O)N[C@@H](CCO)c2ccc(Cl)cc2)CCN(c2ncnc3[nH]ccc23)CC1`, the growth with DU-145 prostate is 57.2%; in the experiment on K-562 leukemia, 76.9%; with MALME-3M melanoma, 9.74% (active); with MDA-MB-231 breast, 73.5%; in the experiment with RXF 393 renal it was -42.3% (active); with SF-268 CNS, 60.9%. Besides, the growth is -3.48% (active) in the experiment with SF-295 CNS; -54.4% (active) in the experiment with SF-539 CNS; 31.7% in the experiment with UACC-257 melanoma; 46.3% with M14 melanoma; 58.1% with HCT-15 colon; 23.5% in the experiment with HT29 colon. For the same molecule, the growth with SNB-75 CNS was -46.8% (active); in the experiment with SNB-19 CNS, 43.5%; with U251 CNS, 34.6%; with PC-3 prostate, 49.8%; in the experiment on SK-MEL-5 melanoma, 70.5%; with UACC-62 melanoma, -15.6% (active). Further, the growth was 40.3% in the experiment with LOX IMVI melanoma and 24.7% in the experiment on SK-MEL-28 melanoma.
With `O=C(Cn1cncn1)Nc1ccc(-c2nc3ccccc3s2)cc1`, the growth was 94.5% with DU-145 prostate; 85.8% in the experiment with K-562 leukemia; 100% with MALME-3M melanoma; 96.5% in the experiment with MDA-MB-231 breast; 125% in the experiment with RXF 393 renal; 97.1% with SF-268 CNS. The growth is 91.9% in the experiment with SF-295 CNS; 108% with SF-539 CNS; 102% in the experiment with UACC-257 melanoma; 111% in the experiment with M14 melanoma; 101% in the experiment on HCT-15 colon; 105% in the experiment with HT29 colon. Besides, the growth was 92.1% with SNB-75 CNS; 93% in the experiment with SNB-19 CNS; 90% with U251 CNS; 85.8% with PC-3 prostate; 86.7% in the experiment on SK-MEL-5 melanoma; 95.2% in the experiment on UACC-62 melanoma. Also, the growth in the experiment with LOX IMVI melanoma was 99.3%; with SK-MEL-28 melanoma, 111%.
Turning to `Nc1nc(Nc2ccccc2)c(C=Nc2ccccc2)c(=O)[nH]1`, the growth in the experiment with DU-145 prostate was 103%; with K-562 leukemia, 90.4%; in the experiment on MALME-3M melanoma, 103%; in the experiment with MDA-MB-231 breast, 104%; with RXF 393 renal, 91.7%; with SF-268 CNS it was 94%. Further, the growth in the experiment on SF-295 CNS is 95.5%; in the experiment with SF-539 CNS it was 85.5%; in the experiment with UACC-257 melanoma it was 93.6%; in the experiment with M14 melanoma it was 91.5%; with HCT-15 colon it was 96.9%; in the experiment with HT29 colon, 101%. For the same molecule, the growth in the experiment on SNB-75 CNS was 80.3%; in the experiment on SNB-19 CNS, 89.1%; with U251 CNS it was 89.1%; with PC-3 prostate it was 87.5%; with SK-MEL-5 melanoma, 98.4%; in the experiment on UACC-62 melanoma, 84.3%. In addition, the growth with LOX IMVI melanoma is 87.1%; with SK-MEL-28 melanoma, 109%.
With `Clc1ccc(Nc2nccc(Nc3ccc4[nH]ncc4c3)n2)cc1`, the growth is 49.8% in the experiment on DU-145 prostate; -7.92% (active) in the experiment with K-562 leukemia; 87.5% with MALME-3M melanoma; 68.8% in the experiment with MDA-MB-231 breast; 35.1% with RXF 393 renal; 60.4% with SF-268 CNS. The growth was 70.9% with SF-295 CNS; 75.8% in the experiment on SF-539 CNS; 87.6% with UACC-257 melanoma; 43.8% with M14 melanoma; 40.5% in the experiment with HCT-15 colon; 16.6% in the experiment with HT29 colon. In addition, the growth with SNB-75 CNS was 67.6%; with SNB-19 CNS it was 78.1%; in the experiment on U251 CNS, 58.8%; in the experiment with PC-3 prostate, 24.9%; in the experiment with SK-MEL-5 melanoma it was 25.9%; in the experiment with UACC-62 melanoma, 33.5%. Also, the growth in the experiment with LOX IMVI melanoma was 44.9%; in the experiment with SK-MEL-28 melanoma, 80%.
With `C=CCCCOC1[C@H](OCc2ccccc2)C(OCc2ccccc2)C(OC)O[C@@H]1CNC(=O)c1cccc(I)c1` (stereo not given in full), the growth with DU-145 prostate was 49.7%; in the experiment on K-562 leukemia it was 52%; in the experiment with MALME-3M melanoma, 80.4%; in the experiment on MDA-MB-231 breast it was 58%; with RXF 393 renal, 38.1%; in the experiment with SF-268 CNS, 31.3%. Also, the growth in the experiment on SF-295 CNS is 35%; in the experiment on SF-539 CNS, 31.8%; in the experiment on UACC-257 melanoma, 36.8%; with M14 melanoma, 47.1%; in the experiment on HCT-15 colon, 24.9%; with HT29 colon, 33.1%. For the same molecule, the growth in the experiment with SNB-75 CNS is 54.4%; with SNB-19 CNS, 49.9%; with U251 CNS it was 25.4%; in the experiment on PC-3 prostate it was 25%; in the experiment with SK-MEL-5 melanoma it was -6.8% (active); in the experiment with UACC-62 melanoma, 30.9%. Besides, the growth was 11.4% in the experiment on LOX IMVI melanoma and 70.5% in the experiment on SK-MEL-28 melanoma.

(Values after PubChem BioAssay (NCI).)
